This note sets out measurements from PubChem BioAssay (NCATS).

The nature of test [1]: Quantitative High-Throughput drug screen in 47 multiple myeloma cell lines against the NCATS MIPE library collection: KMS11_JCRBsus cell viability assay (AID 1919873). Further: nearly all actives have a fitted effect of over 50% in size. Further: potency means the concentration at half of the fitted maximal effect. The conditions noted are these: KMS11 myeloma viability, CellTiter-Glo ATP luminescence, 48 h; series mostly up to 45.8 µM. In short, it runs like this:
(§1)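 MIPE 4.0 approved/investigational drugs; 500 cells/well; 48 h 37 °C humidified 5% CO2; CTG luminescence readout; DMSO = 100%, media = 0% viability.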
For orientation: In ATP-based viability assays light output follows the ATP content of the culture.

Test [2] is described as follows: Quantitative High-Throughput drug screen in 47 multiple myeloma cell lines against the NCATS MIPE library collection: KMS28BM_JCRB cell viability assay (AID 1919874). Further: nearly all actives have a fitted effect of over 35% in size. Further: potency means the concentration at half of the fitted maximal effect. As to conditions: CellTiter-Glo ATP, 48 h; series mostly up to 45.8 µM. In short, it runs like this:
as §1

Test [3] can be described thus: qHTS drug screen for cell cycle checkpoint inhibitors in PARPi-resistant BRCA-mutant ovarian cancer cell lines. (AID 1963452; calls by dose curve). As to conditions: PEO1/OlaR viability, CellTiter-Glo luminescence, 96 h, stronger effect = lower value. In short, it runs like this:
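PEO1, PEO4 and PEO1/OlaR ovarian cancer cells, 600 per well, exposed 96 h at 37C to a dilution series. Viability read by CellTiter-Glo luminescence, normalized to DMSO and empty wells; activity summarized as Z-AUC.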
In general terms: qHTS replaces the single test concentration by a dilution series.

The nature of test [4]: qHTS for identification of novel therapeutic agents for treatment of microphthalmiaassociated transcription factor (MiT) renal cell carcinoma (RCC) (AID 1963991). The conditions noted are these: CellTiter-Glo, 48 h, stronger effect = lower value. In short, it runs like this: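 Curves over 11 concentrations were fitted to CellTiter-Glo luminescence, scaled between empty wells (0%) and DMSO (100%) viability. Cells were UOK109, UOK124 and UOK145 TFE3-fusion RCC lines at 500/well, exposed 48 hours at 37 C.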

Test [5] can be described thus: qHTS profiling for inhibitors of Plasmodium falciparum proliferation (AID 504749). Further: potency means the concentration at half of the fitted maximal effect.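 On activity, negative = inhibition: 0% = DMSO vehicle and full inhibition = artemisinin control.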 On all read-outs here: nearly all actives have a fitted effect of over 60% in size. The conditions noted are these: P. falciparum in erythrocytes, SYBR Green DNA, 72 h; for activity, negative = inhibition: at 28.7 µM (top of the series). In short, it runs like this: (§2)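 Parasite proliferation within erythrocytes, 72 h exposure. Endpoint: SYBR Green I fluorescence after overnight lysis at room temperature. Controls: 0.29 uM artemisinin, DMSO.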

For the next test, the system named is 3D7. The test is described as above. As to conditions: P. falciparum in erythrocytes, SYBR Green DNA, 72 h; series mostly up to 28.7 µM. In short, it runs like this:
as §2

For the next test, the system named is AA1029. The description is as above. The conditions noted are these: P. falciparum in erythrocytes, SYBR Green DNA, 72 h; series mostly up to 28.7 µM. In short, it runs like this: as §2
The next test concerns 7G8. Described as above. As to conditions: P. falciparum in erythrocytes, SYBR Green DNA, 72 h; series mostly up to 28.7 µM. In short, it runs like this:
as §2

The target of test [6] is Cytochrome P450 2D6 (Homo sapiens) (UniProt P10635). Put plainly: qHTS for inhibitors of CYP2D6 against the NCATS DSHEA and TCM libraries (AID 1919972). Further: potency means the concentration at half of the fitted maximal effect. As to conditions: CYP2D6 enzymatic inhibition, luminescence qHTS; series mostly up to 34.1 µM. In short, it runs like this: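 Luminescent P450-Glo read-out of CYP2D6 turnover of a luciferin substrate after NADPH-driven reaction of 30-45 min at room temperature. Compounds were first preincubated 15 min with enzyme at titrated concentrations; quinidine was the intraplate control.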

Test [7] concerns the target Cytochrome P450 2C9 (Homo sapiens) (UniProt P11712). Put plainly: qHTS for inhibitors of CYP2C9 against the NCATS DSHEA and TCM libraries (AID 1919973).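 Further: luminogenic pro-luciferin CYP2C9 substrate turned into luciferin with NADPH regeneration; on the % scale 0 is the no-effect control and ±100 the full control effect.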 As to conditions: recombinant CYP2C9 enzyme activity, luminescence; series mostly up to 34.1 µM. In short, it runs like this:
(§3)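 Read-out is luminescence after P450-Glo detection (30 min, RT). Before that: 15 min compound–enzyme preincubation, then 30-45 min reaction with 1x NADPH regeneration solution, substrate concentration isoform-specific.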

In test [8] the target is Cytochrome P450 2C19 (Homo sapiens) (UniProt P33261). The test can be described thus: qHTS for inhibitors of CYP2C19 against the NCATS DSHEA and TCM libraries (AID 1919974).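 Further: luminescence from luciferin released by CYP2C19 oxidation of a pro-luciferin substrate; on the % scale 0 is the no-effect control and ±100 the full control effect.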 The conditions noted are these: CYP2C19 enzyme inhibition, luminescence qHTS; series mostly up to 34.1 µM. In short, it runs like this:
as §3

Test [9] in a line: KB-3-1 P-gp reporter qHTS against the NCATS DSHEA and TCM libraries (AID 1919975). Further: potency means the concentration at half of the fitted maximal effect. As to conditions: KB-3-1 parental cells, CellTiter-Glo luminescence viability, 72 h; series mostly up to 26.1 µM. In short, it runs like this: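 KB-3-1 parental line, 1536-well qHTS: cells seeded, ~4 h attachment, pintool compound addition, ~72 h at 37C, then CellTiter-Glo, 30 min RT, luminescence. Concentration-response format.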

Test [10] in a line: qHTS Counterscreen for compound interference against the NCATS DSHEA and TCM libraries (AID 1919978).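 Further: compounds preincubated with 1 µM D-luciferin or buffer before detection reagent; % of control where 0% means no effect.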 As to conditions: firefly luciferase detection reagent interference, luminescence. In short, it runs like this:
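Compounds, titrated from 19.5 nM to 39.8 uM final, were pinned onto 1 uM D-luciferin or plain 100 mM potassium phosphate. After 15 min at room temperature, luciferin detection reagent was added for 30 min before the luminescence read.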

Test [11] can be described thus: Dual reporter qHTS for agonist of Pregnane X Receptor (hPXR) against the NCATS DSHEA and TCM libraries: Fluorescence readout (AID 1920058). Further: 0% is about no effect. The conditions noted are these: PXR dual reporter cells; series mostly up to 40 µM. In short, it runs like this: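 HepG2 hPXR-Luc, 2000 cells/well, 5 h attach; cpds ~24 h, 37 °C/5% CO2; CellTiter-Fluor 1 h; fluor. Ex/Em 405/540 nm = viability.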

In test [12] the target is Nuclear receptor subfamily 1 group I member 2 (Homo sapiens) (UniProt O75469). The test can be described thus: Dual reporter qHTS for agonist of Pregnane X Receptor (hPXR) against the NCATS DSHEA and TCM libraries: Luminescence readout (AID 1920059). Further: 0% is about no effect. As to conditions: hPXR dual reporter cells, luciferase luminescence agonist; series mostly up to 40 µM. In short, it runs like this:
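hPXR-LucHepG2 cells in phenol red-free DMEM with 5% charcoal-stripped FBS, 2000 cells/well, attached 5 h, then exposed 24 h at 37C to compounds; rifampicin as positive agonist control (2.8 nM–92 uM). Luciferase luminescence read.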

For test [13] the target is unchanged. The test can be described thus: Dual reporter qHTS for antagonist of Pregnane X Receptor (hPXR) against the NCATS DSHEA and TCM libraries: Luminescence Readout (AID 1920060).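 Further: HepG2 cells carrying hPXR luciferase reporter stimulated with rifampicin at 2 µM; 0% is about no effect.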 As to conditions: hPXR dual reporter cells, luciferase luminescence, antagonist mode; series mostly up to 40 µM. In short, it runs like this:
(§4)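 In antagonist mode, 2 uM rifampicin was added to hPXR-Luc HepG2 cells alongside test substances, incubated 24 h at 37 C; luminescence gave reporter activity, and CellTiter-Fluor fluorescence (405/540 nm) gave viability.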

The nature of test [14]: Dual reporter qHTS for antagonist of Pregnane X Receptor (hPXR) against the NCATS DSHEA and TCM libraries: Fluorescence Readout (AID 1920061). Further: 0% is about no effect. The conditions noted are these: PXR dual reporter cells, antagonist mode; series mostly up to 40 µM. In short, it runs like this: as §4
Where [15] appears, read: measured here: PEO1 parental Z-AUC.
Setting [16] is: TFE3-RCC UOK109 viability, measured here: UOK109 Z-AUC.
Setting [17] is: TFE3-RCC viability, measured here: UOK124 Z-AUC.
The mark [18] stands for this setting: TFE3-RCC viability, measured here: UOK145 Z-AUC.

The structures appear in SMILES notation. Records with an inconclusive call do not appear. Active and inactive are the calls of the source. Unless noted, the call rests on the fitted dose curve; in most records, active means well fitted curve in the direction sought with a large enough effect; inconclusive means small, poorly fitted or top-dose-only effect, or another doubt; inactive means no such curve, though single readings can be large; an effect the other way counts as inactive or inconclusive.

Nuclear receptor subfamily 1 group I member 2 (Homo sapiens), sequence (O75469 whole entry, looked up): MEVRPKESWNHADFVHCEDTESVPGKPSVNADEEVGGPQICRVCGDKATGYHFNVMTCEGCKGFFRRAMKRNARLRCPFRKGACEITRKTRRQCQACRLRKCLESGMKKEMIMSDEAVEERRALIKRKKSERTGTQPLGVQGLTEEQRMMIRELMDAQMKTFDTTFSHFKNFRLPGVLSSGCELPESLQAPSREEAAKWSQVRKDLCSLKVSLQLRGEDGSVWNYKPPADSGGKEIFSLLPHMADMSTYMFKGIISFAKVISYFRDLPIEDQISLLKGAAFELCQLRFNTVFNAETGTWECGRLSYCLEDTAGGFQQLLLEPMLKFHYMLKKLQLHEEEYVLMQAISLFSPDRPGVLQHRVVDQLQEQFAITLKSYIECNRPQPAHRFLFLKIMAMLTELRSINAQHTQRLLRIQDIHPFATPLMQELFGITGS
Cytochrome P450 2C9 (Homo sapiens), sequence (P11712 whole entry, looked up, canonical isoform): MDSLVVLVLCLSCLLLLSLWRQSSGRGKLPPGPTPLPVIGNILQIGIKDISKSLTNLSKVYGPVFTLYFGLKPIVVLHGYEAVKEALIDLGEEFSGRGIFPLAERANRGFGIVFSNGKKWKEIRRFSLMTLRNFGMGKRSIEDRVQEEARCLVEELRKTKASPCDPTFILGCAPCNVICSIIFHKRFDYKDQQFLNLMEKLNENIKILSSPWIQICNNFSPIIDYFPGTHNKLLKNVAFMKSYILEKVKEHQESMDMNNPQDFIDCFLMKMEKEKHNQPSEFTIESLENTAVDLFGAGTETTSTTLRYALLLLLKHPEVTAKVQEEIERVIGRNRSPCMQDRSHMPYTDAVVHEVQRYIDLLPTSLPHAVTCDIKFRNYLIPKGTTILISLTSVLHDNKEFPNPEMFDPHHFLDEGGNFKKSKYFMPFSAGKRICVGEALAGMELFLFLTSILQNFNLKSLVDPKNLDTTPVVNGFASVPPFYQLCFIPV
Cytochrome P450 2D6 (Homo sapiens), sequence (P10635 whole entry, looked up): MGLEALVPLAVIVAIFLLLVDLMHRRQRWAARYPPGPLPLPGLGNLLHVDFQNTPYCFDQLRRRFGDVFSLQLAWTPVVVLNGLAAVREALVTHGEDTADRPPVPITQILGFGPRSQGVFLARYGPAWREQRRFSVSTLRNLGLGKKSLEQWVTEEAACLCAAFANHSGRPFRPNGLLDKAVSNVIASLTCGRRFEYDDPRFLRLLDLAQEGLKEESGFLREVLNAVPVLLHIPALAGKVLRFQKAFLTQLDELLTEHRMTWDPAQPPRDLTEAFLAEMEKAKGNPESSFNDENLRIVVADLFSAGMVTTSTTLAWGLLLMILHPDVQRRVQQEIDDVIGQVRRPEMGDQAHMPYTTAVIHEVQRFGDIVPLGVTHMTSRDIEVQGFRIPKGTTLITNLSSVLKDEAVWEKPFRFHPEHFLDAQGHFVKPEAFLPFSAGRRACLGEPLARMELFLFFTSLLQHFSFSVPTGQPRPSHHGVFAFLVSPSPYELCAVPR
Cytochrome P450 2C19 (Homo sapiens), sequence (P33261 whole entry, looked up): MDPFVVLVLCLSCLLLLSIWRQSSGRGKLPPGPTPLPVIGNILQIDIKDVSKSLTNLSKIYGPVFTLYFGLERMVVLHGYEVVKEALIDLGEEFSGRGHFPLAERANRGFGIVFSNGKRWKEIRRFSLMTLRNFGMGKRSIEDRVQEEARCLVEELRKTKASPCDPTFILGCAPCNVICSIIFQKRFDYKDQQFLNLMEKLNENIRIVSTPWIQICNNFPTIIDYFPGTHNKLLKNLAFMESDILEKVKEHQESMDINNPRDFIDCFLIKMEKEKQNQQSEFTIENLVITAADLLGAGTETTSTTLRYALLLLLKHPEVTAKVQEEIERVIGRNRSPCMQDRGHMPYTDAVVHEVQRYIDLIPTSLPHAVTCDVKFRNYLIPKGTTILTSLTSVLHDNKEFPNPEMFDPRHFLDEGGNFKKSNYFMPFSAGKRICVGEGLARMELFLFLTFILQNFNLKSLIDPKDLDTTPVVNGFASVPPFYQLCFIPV

With `CC(=O)CC(c1ccccc1)c1c(O)c2ccccc2oc1=O` (stereo not given), the Potency entry in test [1] and in test [2] was “inactive” throughout. For the same compound, the Z-AUC was 1.13 (inactive) in [3], 1.51 in [3] (setting [15]) and 1.67 in test [3] (measured here: PEO4 Z-AUC). Also, the figures for the z-score in test [4] (setting [16]), in test [4] (setting [17]) and in [4] (setting [18]) were 0.83, 0.655 and 0.641, respectively.

As for `CCOC(=O)[C@H](CCc1ccccc1)N[C@H]1CS[C@H](c2cccs2)CN(CC(=O)O)C1=O`, the Potency is 1.66 µM (active) in [1] and 0.59 µM (active) in [2]. For the same compound, the Z-AUC in test [3] is -0.655 (inactive); in [3] (setting [15]) it was -0.787; in [3] (measured here: PEO4 Z-AUC) it was -0.726. Besides, in [5] (parasite line A), the activity, negative = inhibition was -33.7% (inactive). For the same compound, the Potency result in the test with 3D7 and in the test on AA1029 was “inactive” throughout.

Regarding `CNC1CCCN(c2c(F)cc3c(=O)c(C(=O)O)cn(C4CC4)c3c2OC)C1` (stereo not given), the Potency in test [1] is 9.35 µM (active). Moreover, the values for the activity, negative = inhibition in [5] (parasite line A) and in test [5] (parasite line B) were 5.3% (inactive) and 5% (inactive), respectively. Besides, the Potency entry in the test on 3D7, with 7G8 and in the test with AA1029 was “inactive” in each case.

With `Clc1ccccc1CN1CCc2sccc2C1`, the Z-AUC is 0.114 (inactive) in test [3], 0.0683 in test [3] (setting [15]) and 0.329 in [3] (measured here: PEO4 Z-AUC).

On to `COc1ncnc(NS(=O)(=O)c2ccc(N)cc2)c1OC`, for which the Potency result (in test [1]; in [2]; in the test with 7G8; in the test on AA1029) was “inactive” in each case. Moreover, the results for the Z-AUC in test [3], in [3] (setting [15]) and in test [3] (measured here: PEO4 Z-AUC) were 1.84 (inactive), 1.63 and 1.91, respectively. The results for the z-score in test [4] (setting [16]), in test [4] (setting [17]) and in test [4] (setting [18]) were 0.466, 0.339 and 0.671, respectively. Moreover, the activity, negative = inhibition in test [5] (parasite line A) is -18.9% (inactive); in [5] (parasite line B), 11.3% (inactive).

For `O=NN(CCCl)C(=O)NC1CCCCC1`, the Potency entry (in test [1]; in [2]; with 3D7; in the test on 7G8; in the test with AA1029) was “inactive” in each case. The Z-AUC in test [3] was 0.23 (inactive); in test [3] (setting [15]), 1.4; in test [3] (measured here: PEO4 Z-AUC) it was 1.4. The z-score in test [4] (setting [16]) amounted to 0.385; in test [4] (setting [17]), 1.51; in test [4] (setting [18]), 1.28. The activity, negative = inhibition was 5.42% (inactive) in [5] (parasite line A) and 5.97% (inactive) in test [5] (parasite line B).

Take `Cc1nnc(NS(=O)(=O)c2ccc(N)cc2)s1`: the Potency in test [1] was 9.35 µM (active); in [2], 4.18 µM (active). The Z-AUC is 1.31 (inactive) in test [3], 0.997 in [3] (setting [15]) and 1.46 in test [3] (measured here: PEO4 Z-AUC). The activity, negative = inhibition was 1.45% (inactive) in test [5] (parasite line A) and 11.3% (inactive) in test [5] (parasite line B). Moreover, the Potency entry in the test on 3D7, in the test with 7G8 and with AA1029 was “inactive” in each case.

As to `CN1CCCC(n2nc(Cc3ccc(Cl)cc3)c3ccccc3c2=O)CC1` (stereo not given), the Potency in [1] is 1.32 µM (active); in [2] it was 0.372 µM (active); with 7G8, 12.6 µM (active). Besides, the activity, negative = inhibition in [5] (parasite line A) is -9.96% (inactive); in test [5] (parasite line B), -11.1% (inactive). Besides, in the test with 3D7, the Potency result was “inactive”.

In the case of `O=C(O)CSCC(=O)NC1CCSC1=O` (stereo not given), the Potency entry in [1] was “inactive”. The Z-AUC is -0.00872 (inactive) in [3], 0.644 in test [3] (setting [15]) and 0.13 in test [3] (measured here: PEO4 Z-AUC). Besides, the z-score was 0.815 in [4] (setting [16]), 0.223 in test [4] (setting [17]) and 1.5 in test [4] (setting [18]).

With `CNC(=O)c1cc(Oc2ccc(NC(=O)Nc3ccc(Cl)c(C(F)(F)F)c3)cc2)ccn1`, the Potency in test [1] is 20.9 µM (active); with 7G8 it was 1 µM (active). In addition, the Z-AUC was 0.739 (inactive) in [3], 0.309 in test [3] (setting [15]) and 0.253 in test [3] (measured here: PEO4 Z-AUC).

Regarding `CCOCC(O)COc1ccc(NC(=O)CC[S+](C)C)cc1` (stereo not given), the Potency entry (in test [2]; in the test on 3D7; with 7G8; in the test with AA1029) was “inactive” throughout. For the same compound, the values for the z-score in test [4] (setting [16]), in [4] (setting [17]) and in test [4] (setting [18]) were 0.123, 0.296 and 0.104, respectively. The activity, negative = inhibition is 8.74% (inactive) in test [5] (parasite line A) and 4.77% (inactive) in test [5] (parasite line B).

For `COc1ccc2cc3[n+](cc2c1OC)CCc1cc2c(cc1-3)OCO2`, the Potency in [1] is 3.32 µM (active); in test [6] it was 2.24 µM (active); in [9] it was 2 µM (active); in test [5] (parasite line A) it was 0.447 µM (active); in test [5] (parasite line B), 1.26 µM (active); in the test with 3D7, 2 µM (active). Also, the Potency with 7G8 is 0.282 µM (active); in the test on AA1029 it was 0.708 µM (active). Besides, the outcome in test [7], in [11], in test [12], in test [13] and in [14] was inactive. In addition, the Potency entry in [8] is “inactive”. Further, the max response in test [10] is -1.19% (inactive). Moreover, the Z-AUC in test [3] is 0.64 (inactive); in test [3] (setting [15]), -0.712; in [3] (measured here: PEO4 Z-AUC), 0.437.
